High-throughput results deposited in PubChem by National Center for Advancing Translational Sciences (NCATS).
Most compounds without a hit are left out; they make up all but 22% or so of the library.
Shiga toxin inh = blocks Shiga toxin action in Vero cells; 290,000 tested, 9.2% active; inhibition, % at 38.7 µM; Vero cells, Shiga toxin protein synthesis inhibition reporter; in the data active = inhibition mostly above about 28%, no sharp cut-off; inactive = mostly below about 43%; note: 0% is about no effect
Pf growth 96h = P. falciparum growth inhibition at 96 hour, primary screen for plastid delayed-death inhibitors; 320,000 tested, 6.9% active; AID 504834; P. falciparum luciferase reporter growth, 96 h; Potency, µM (titrated, usually from 28.7 µM), without a hit: top-dose activity change, negative = inhibition, usual class: inhibitors; note: potency is the fitted concentration of half-maximal effect; % is set by controls: 0 for no effect and ±100 for the full control effect
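Parasite growth measured via integrated firefly luciferase reporter in P. falciparum. Infected erythrocytes at 2% hematocrit, 0.05% parasitemia final were treated 96 hours at 37 C under 5% CO2, and luminescence was read.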
CHX counter = counter-screen for Shiga toxin inhibitors: cycloheximide protein synthesis inhibition. cell reporter, cycloheximide protein synthesis inhibition counterscreen. max response, %. 300,000 tested, 12% active. AID 2314; in the data active = max response mostly above about 13%, no sharp cut-off; inactive = mostly below about 14%; note: read at 38.3 µM for the half of the compounds with a filed dose; 0% is about no effect
Pf growth 48h = inhibits P. falciparum growth in the first generation, 48 h | P. falciparum luciferase growth in erythrocytes, 48 h | Potency, µM (highest dose often 28.7 µM), without a hit: top-dose activity change, negative = inhibition, most hits filed as inhibitors | 310,000 tested, 5.9% active; note: potency is the fitted concentration of half-maximal effect; % is set by controls: 0 for no effect and ±100 for the full control effect
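Luminescence readout; reporter = integrated firefly luciferase in P. falciparum. RBC culture at 2% hematocrit, 0.1% parasitemia final, 37 C/5% CO2; decreased signal taken as growth inhibition.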
LmPK inhibitor = blocks Leishmania mexicana pyruvate kinase activity. purified LmPK, Kinase-Glo ATP luminescence, 1 h. AID 1721. Potency, µM (series often up to 57.5 µM), inactives show top-dose activity change, negative = inhibition, usual class: inhibitors. 290,000 tested, 0.37% active; note: potency is the fitted concentration of half-maximal effect; % is set by controls: 0 for no effect and ±100 for the full control effect
Target sequence (Q27686 whole entry, looked up): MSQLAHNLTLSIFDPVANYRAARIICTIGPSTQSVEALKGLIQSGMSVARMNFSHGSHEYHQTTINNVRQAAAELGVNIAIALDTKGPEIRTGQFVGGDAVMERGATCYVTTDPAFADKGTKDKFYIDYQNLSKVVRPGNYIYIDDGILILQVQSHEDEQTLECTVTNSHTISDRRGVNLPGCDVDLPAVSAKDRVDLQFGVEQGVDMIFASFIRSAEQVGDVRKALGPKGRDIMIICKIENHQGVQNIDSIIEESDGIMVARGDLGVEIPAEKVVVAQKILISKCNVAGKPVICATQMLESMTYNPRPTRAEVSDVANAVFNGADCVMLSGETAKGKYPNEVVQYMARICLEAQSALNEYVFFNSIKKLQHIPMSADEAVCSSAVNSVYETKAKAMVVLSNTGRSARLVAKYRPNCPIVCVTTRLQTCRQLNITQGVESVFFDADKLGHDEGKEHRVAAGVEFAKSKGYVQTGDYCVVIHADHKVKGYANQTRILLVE
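Kinase-Glo luminescence read after 1 h RT reaction of 0.1 nM LmPK with 0.5 mM PEP and 0.1 mM ADP. Activity scaled between uninhibited and enzyme-free controls.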
Active calls of the source: *; [ ] = dose if it differs, or a comment. Unless noted, calls come from the whole dose curve; as a rule, active = well fitted inhibition curve with a large enough effect; inconclusive = small, poorly fitted or top-dose-only effect, or another doubt; inactive = no such curve, though single readings can be large or run the other way.

How did CCCn1c(SCC(=O)NC2CCCC2)nc2c1c(=O)n(C)c(=O)n2C do in these assays?
Shiga toxin inh: 23; Pf growth 96h: 1%; CHX counter: 9; Pf growth 48h: -17%; LmPK inhibitor: 4%

How did CC/C(=N\NC(=O)c1ccc2c(c1)OCO2)C12CC3CC(CC(C3)C1)C2 do in these assays?
Shiga toxin inh: 57*; CHX counter: 26*; Pf growth 48h: 34%; LmPK inhibitor: 1%

How did COc1ccc(C(=S)N2CCCCCC2)cc1 do in these assays?
Shiga toxin inh: 14; Pf growth 96h: -22%; CHX counter: -3; Pf growth 48h: 25%; LmPK inhibitor: 6%

Results for O=C(CSc1nnc(COc2ccc(Cl)cc2)o1)NC1CC2CCC1C2 (stereo not drawn) ?
Shiga toxin inh: 21; Pf growth 96h: -26%; CHX counter: 8; Pf growth 48h: 15%; LmPK inhibitor: -1%

How did O=C(N/N=C/c1c[nH]c2ccccc12)c1ccn(Cc2ccc(Cl)cc2Cl)n1 do in these assays?
Shiga toxin inh: 10; Pf growth 96h: inconclusive; CHX counter: 8; Pf growth 48h: inconclusive; LmPK inhibitor: 1%

Results for O=C(NCc1ccccc1)C1(CC2CC(c3ccccc3)=NO2)CCNCC1 (stereo not drawn) ?
Pf growth 96h: inconclusive; Pf growth 48h: 12µM*

What do the screens show for `CCn1nc(C)cc1C(=O)N1CCCC(Nc2ccc(C(C)C)cc2)C1` (stereo not drawn)?
Shiga toxin inh: 9; Pf growth 96h: inconclusive; CHX counter: 8; Pf growth 48h: -24%; LmPK inhibitor: 0%

Results for Cc1ccc(C)c(OCCC(=O)Nc2cccc(S(=O)(=O)N3CCCCC3)c2)c1 ?
Pf growth 96h: inconclusive; Pf growth 48h: 12µM*

How did CCc1nnc(NC(=O)Cc2cc(OC)c(OC)c(OC)c2)s1 do in these assays?
Shiga toxin inh: 9; Pf growth 96h: inconclusive; CHX counter: -3; Pf growth 48h: inconclusive; LmPK inhibitor: 5%

How did O=C(CCC(=O)N1CCN(c2cccc(Cl)c2)CC1)c1cccs1 do in these assays?
Pf growth 96h: 7%; Pf growth 48h: 13%

How did Cc1nn(CC(C)C(=O)N2CCN(S(=O)(=O)c3ccc(Cl)cc3)CC2)c(C)c1C (stereo not drawn) do in these assays?
Shiga toxin inh: -4; Pf growth 96h: -18%; CHX counter: -2; Pf growth 48h: inconclusive; LmPK inhibitor: -4%

How did Cc1ccc(O)c(C2=Nc3ccccc3N=C(c3ccc([N+](=O)[O-])cc3)C2)c1 do in these assays?
Shiga toxin inh: 15; Pf growth 96h: inconclusive; CHX counter: 25*; Pf growth 48h: -21%; LmPK inhibitor: 2%

How did O=C(CNC(=O)c1cccnc1)N/N=C/c1ccc(O)cc1O do in these assays?
Shiga toxin inh: 2; Pf growth 96h: -13%; CHX counter: 13*; Pf growth 48h: -21%; LmPK inhibitor: -1%

What do the screens show for `NC(=O)N/N=C/c1cn(-c2ccccc2)nc1-c1cccs1`?
Shiga toxin inh: 51*; Pf growth 96h: inconclusive; CHX counter: 36*; Pf growth 48h: inconclusive; LmPK inhibitor: -22%

What do the screens show for `C=CCNCCCOc1ccc(C)cc1Br`?
Shiga toxin inh: 65*; Pf growth 96h: 18%; CHX counter: 27*; Pf growth 48h: 55%; LmPK inhibitor: -3%

What do the screens show for `CCO[C@H]1OC(C(=O)N2CCN(Cc3ccccc3)CC2)=C[C@@H](C2CCCCC2)[C@@H]1CCCO`?
Shiga toxin inh: -16; Pf growth 96h: 1.7µM*; CHX counter: -3; Pf growth 48h: inconclusive; LmPK inhibitor: 0%

Results for O=[N+]([O-])c1cc(/C=N/NC(=S)Nc2ccccc2Cl)ccc1Cl ?
Shiga toxin inh: 21; Pf growth 96h: 59%[5.75 µM]; CHX counter: 10; Pf growth 48h: -19%; LmPK inhibitor: 1%

What do the screens show for `Cc1ccnc(NC(=O)c2ccccc2[N+](=O)[O-])c1`?
Shiga toxin inh: 19; Pf growth 96h: 42%; CHX counter: 19*; Pf growth 48h: 46%; LmPK inhibitor: -13%

Results for O=C(N/N=C/c1cn(CC(=O)N2CCOCC2)c2ccccc12)c1cccnc1 ?
Shiga toxin inh: 20; Pf growth 96h: 0%; CHX counter: 21*; Pf growth 48h: 25%; LmPK inhibitor: -7%

Results for CC1CCN(S(=O)(=O)c2cccc3cccnc23)CC1 ?
Shiga toxin inh: -4; Pf growth 96h: -12%; CHX counter: -5; Pf growth 48h: 4%; LmPK inhibitor: -3%

Results for CCOc1ncccc1C(=O)OCC(=O)c1cc(C)n(Cc2ccco2)c1C ?
Shiga toxin inh: 67*; Pf growth 96h: 73%; CHX counter: 27*; LmPK inhibitor: -2%

What do the screens show for `Cc1cnc(C)c(N2CCN(Cc3nc(-c4ccc(C)o4)oc3C)CC2)n1`?
Shiga toxin inh: -3; Pf growth 96h: 16%; CHX counter: 11; Pf growth 48h: inconclusive; LmPK inhibitor: 8%

Results for Cc1cc(=O)c2cc3nc(-c4cccnc4)oc3c(Br)c2o1 ?
Shiga toxin inh: 42; Pf growth 96h: 10%; CHX counter: 15*; Pf growth 48h: inconclusive; LmPK inhibitor: -2%

What do the screens show for `O=C(Nc1ccc(S(=O)(=O)Nc2ncccn2)cc1)c1nn(Cc2ccccc2)c(=O)c2ccccc12`?
Shiga toxin inh: -6; Pf growth 96h: inconclusive; CHX counter: -5; Pf growth 48h: 1.9µM*; LmPK inhibitor: -1%

Results for Cc1cc(Nc2ccc3c(c2)OCCO3)c2ccccc2n1 ?
Shiga toxin inh: 15; Pf growth 96h: inconclusive; CHX counter: 12; Pf growth 48h: inconclusive; LmPK inhibitor: -1%

What do the screens show for `Cc1nonc1CN(C)C(=O)c1cc(COc2ccc(F)cc2Cl)on1`?
Shiga toxin inh: 58*; Pf growth 96h: -16%; CHX counter: 46*; Pf growth 48h: 17%; LmPK inhibitor: -1%

How did Oc1ccccc1Nc1nc(NCc2ccco2)c2ccccc2n1 do in these assays?
Shiga toxin inh: 15; Pf growth 96h: 2.1µM*; CHX counter: -1; Pf growth 48h: inconclusive; LmPK inhibitor: 4%

What do the screens show for `O=C(CCCOc1ccccc1)N1CCN(c2ccccc2)CC1`?
Shiga toxin inh: 35; Pf growth 96h: inconclusive; CHX counter: 22; LmPK inhibitor: -3%

What do the screens show for `C=CCNc1oc(/C=C/c2ccccc2)nc1C#N`?
Shiga toxin inh: 74*; Pf growth 96h: 181%; CHX counter: 37*; Pf growth 48h: 5%; LmPK inhibitor: 4%

What do the screens show for `CC(=O)Nc1ccc(S(=O)(=O)NC2CC(=O)N(c3ccc(C)cc3)C2)cc1` (stereo not drawn)?
Pf growth 96h: 2%; Pf growth 48h: 8%

What do the screens show for `CCc1ccc(CC)c(S(=O)(=O)Nc2ccc(C(=O)O)c(O)c2)c1`?
Shiga toxin inh: 9; Pf growth 96h: inconclusive; CHX counter: 8; Pf growth 48h: 0%; LmPK inhibitor: 6%
